Screening results from PubChem BioAssay.
This is a sample that favours compounds with a hit; in the whole collection about 1.6% have one here.
p53ts 32C kill – p53ts cell cytotoxicity, permissive temperature. H1299-p53A138V at 32C, ATP luminescence viability, 24 h. Potency, µM (top dose mostly 46.1 µM), inactives show at the top dose activity change, negative = cytotoxicity, actives largely listed as cytotoxic. 0.93% of 130,000 active;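 further: 0% = DMSO and -100% = full killing by reference compound; nearly all actives have a fitted effect of over 55% in size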
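Viability by ATPlite luminescence after 24 h compound treatment (up to 46 uM) at the permissive 32C. Cells are H1299 carrying p53 A138V. Scale runs from DMSO basal to 100 uM tamoxifen as full kill; AC50 from Hill fits.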
Imprint erasure – inducers of genomic imprint erasure in mouse ES cells | mouse ES Peg3-LacZ reporter, beta-gal luminescence, 40 h | Potency, µM (titrated, usually from 60.7 µM), without a hit: at the highest dose activity change, positive = activation, usual class: activators | 0.02% of 110,000 active | AID 1948
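Imprint erasure is scored as LacZ activity from the silenced maternal Peg3 allele in feeder-free female ES cells cultured 40 h with LIF. Luminescence is normalized to in-plate negative controls and fitted to the Hill equation.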
p53ts 39C kill – p53ts cell cytotoxicity, nonpermissive temperature; H1299-p53A138V viability at 39C, ATP luminescence, 24 h; Potency, µM (titrated, usually from 46.1 µM), without a hit: at the highest dose activity change, negative = cell killing, most hits filed as cytotoxic; 1.5% of 130,000 active; AID 902; further: on the % scale 0 is the no-effect control and ±100 the full control effect; nearly all actives have a fitted effect of over 55% in size
Starred values were filed as active, the others as inactive; ? = inconclusive; nt = no result shown; [ ] = remark or other dose. The call rests on the fitted dose curve; in most records, active means well fitted curve in the direction sought with a large enough effect; inconclusive means small, poorly fitted or top-dose-only effect, or another doubt; inactive means no such curve, though single readings can be large; an effect the other way counts as inactive or inconclusive. Potency means the concentration at half of the fitted maximal effect.

SMILES | p53ts 32C kill | Imprint erasure | p53ts 39C kill
Cc1ccc(S(=O)(=O)c2c(C)nn(C(C)(C)C)c2OC(=O)c2cccs2)cc1 | ? | -30% | 16µM*
CS(=O)(=O)N1CCN(C(=O)c2cc(-c3cccs3)nc3ccccc23)CC1 | -24% | 2% | -15%
CCCC(=O)Nc1ccc2c(c1)nc1n2CCOC1 | -10% | -1% | -3%
Cc1ccc(CCNC(=O)c2ccc3c(c2)nc2n3CCCCC2)cc1 | -23% | -12%[10.9 µM] | -18%
COc1ccc(OC)c(N(C)S(=O)(=O)c2ccc3c(c2)NC(=O)CC(=O)N3)c1 | 3% | -12%[10.9 µM] | 11%
Cc1ccc(OCc2nc(-c3ccc(C(=O)NCCc4ccc(Cl)cc4)cc3)oc2C)cc1 | 2% | -2%[10.9 µM] | -10%
O=C(Nc1cccc(-c2nnc(-c3ccccc3)o2)c1)c1ccc(Br)o1 | ? | -23% | 25µM*
Cc1ccc(NC(=O)Cn2c(=O)n(CCC(=O)N3CCc4ccccc4C3)c(=O)c3ccccc32)cc1 | 1% | 9%[10.9 µM] | -3%
CCOC(=O)c1c(C)[nH]c(C)c1S(=O)(=O)N1CCN(c2ccc(Cl)cc2)CC1 | 1% | -7%[10.9 µM] | 1%
CCN(CCCNC(=O)c1cc2cc3ccc(OC)cc3nc2s1)c1cccc(C)c1 | ? | 1%[10.9 µM] | 13µM*
O=C(CSc1nnc(-c2ccccc2)o1)Nc1ccccc1F | 13µM* | -93% | 10µM*
CCc1ccccc1NC(=O)Cn1c(=O)n(-c2ccc(C)cc2)c(=O)c2cc(OC)c(OC)cc21 | 10% | 19%[10.9 µM] | 9%
COc1cc(Nc2nc(SCc3ccccc3Cl)nc3ccccc23)cc(OC)c1 | -2% | 13%[10.9 µM] | -13%
Cc1cccc(OCCCCn2c(C3CC(=O)N(c4ccc(C)cc4C)C3)nc3ccccc32)c1 (centres undefined) | ? | -10%[10.9 µM] | 25µM*
COc1ccc(CCNc2oc(COc3ccc(Cl)cc3)nc2C#N)cc1OC | 22µM* | -8%[10.9 µM] | ?
CCOc1ccccc1C(=O)Nc1ccc2nc3c(c(Nc4ccc(OC)c(OC)c4)c2c1)CCCC3 | ? | -15%[10.9 µM] | ?
COC(=O)c1ccccc1NC(=O)CSc1nnc(-c2ccc(C)cc2)o1 | 4% | nt | 5%
Cc1c(Cl)cccc1-c1ccc(/C=C(\C#N)c2nc3ccccc3[nH]2)o1 | ? | -12%[10.9 µM] | 13µM*
O=C(Nc1ccc(C(F)(F)F)cc1)c1cc(S(=O)(=O)NC2CCCCCC2)ccc1F | 28% | -13%[10.9 µM] | ?
COc1ccccc1Nc1nnc(SCC(=O)N2CCCC2)s1 | -5% | -78% | -19%
Cn1c(C(=O)NCc2ccc3c(c2)OCO3)cc2sccc21 | -13% | -11% | -27%
CCOC(=O)C1=C(CN2CCN(c3cc(C)ccc3C)CC2)NC(=O)NC1c1ccccc1 (centres undefined) | 1% | -14%[10.9 µM] | ?
CCOC(=O)c1sc(NC(=O)c2ccco2)nc1C | -30% | -54% | -15%
NC[C@@H]1O[C@H](c2ccccc2)Cc2c1ccc(O)c2O | ? | -37% | ?
O=C(Nc1ccccc1)Nc1ccccc1 | ? | -70% | ?
SMILES | p53ts 32C kill | Imprint erasure | p53ts 39C kill
O=C(Nc1ccon1)c1csc2c1CCCC2 | -13% | 0% | -4%
COc1cc(-c2cc(=O)c3ccccc3o2)ccc1O | -14% | -58% | -18%
CC(=O)Nc1ccc(NC(=O)c2cc(-c3ccc4c(c3)OCCO4)on2)cc1 | ? | -12%[10.9 µM] | 1.6µM*
NC[C@@H]1O[C@H](C23CC4CC(CC(C4)C2)C3)Cc2c1ccc(O)c2O | ? | -31% | 20µM*
COc1ccc(NS(=O)(=O)c2cccc(C(=O)O)c2)cc1 | 5% | -4% | -9%
COc1ccc(-c2c(O)c3c(OC)c4c(cc3oc2=O)OC(C)(C)C=C4)cc1 | 7.9µM* | 1% | 6.3µM*
COc1ccc(CNC(=O)Nc2cccc(C)c2)cc1 | -8% | -39% | -16%
CCCCCSc1nc2sc3c(c2c(=O)n1-c1ccccc1)CCN(C(C)=O)C3 | ? | -8%[10.9 µM] | 13µM*
COc1cc(C(=O)Nc2cccc(-c3nc4cc(C)ccc4o3)c2)cc(OC)c1OC | -25% | nt | -27%
CC(C)Oc1ccc(C(=O)Nc2nnc3n2CCS3)cc1 | ? | -69%[10.9 µM] | 13µM*
CCc1ccc(S(=O)(=O)c2nnn3c2nc(N(CC)Cc2ccccc2)c2cc(Cl)ccc23)cc1 | 16% | -16%[10.9 µM] | -11%
Cc1ccc(/C=C/c2nc3ccccc3n2S(=O)(=O)c2cccc(Cl)c2)cc1 | 3.2µM* | -84%[10.9 µM] | 3.2µM*
CCOC(=O)c1cc(S(=O)(=O)Nc2cc(F)ccc2C)[nH]n1 | -12% | -9%[10.9 µM] | 0%
CCN(CC)c1ccc2cc(NC(=O)CCC(=O)O)c(=O)oc2c1 | ? | -14% | 13µM*
